Screens as filed in PubChem.
Compounds with a hit are over-represented: about 4.8% of the library has one in this group of screens.
ssDAF12 agonist: activators of S. stercoralis DAF-12 nuclear receptor; HEK293 ssDAF-12/GRIP1 lit1-tk-luc reporter, luminescence; % of 3 µM dafachronic acid response; activation, % at 6.8 µM; 1% of 370,000 active;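 active means activation above the mean over all tested compounds plus 3 SD, cut at about 0.9% in these data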
hcDAF-12 act: activates DAF-12 receptor from parasite H. contortus; HEK293 hcDAF-12 lit1-tk-luc reporter, luminescence; 0% DMSO, 100% Δ7-dafachronic acid; activation, % at 6.8 µM; 1.4% of 370,000 active;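 active means activation above the mean of all tested compounds plus 3 SD, cut at about 5.5% in these data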
DAX1 inh-1: blocks DAX1 repression of SF-1 activated StAR promoter; HEK293T StAR-luciferase reporter, SF-1/DAX-1 repression relief; inhibition, % at 6.8 µM; 1.1% of 370,000 active;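 active means inhibition above the mean over all tested compounds plus 3 SD, cut at about 3.6% in these data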;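 further: higher inhibition means more luminescence from relief of DAX-1 repression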
hgDAF12 agonist: activates the H. glycines DAF-12 receptor ligand-binding domain; HEK293 GAL4-hgDAF12 UAS-luciferase reporter, agonist luminescence; normalized to butyrate control; activation, % at 6.8 µM; 1.8% of 370,000 active; AID 687014;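 active means activation above a cutoff set at the mean of all screened compounds plus 3 SD, cut at about 10% in these data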
SMARCA2 act: increases SMARCA2 function in MMTV reporter cells; 1% of 370,000 active; MG213 cells, MMTV-luciferase reporter, dexamethasone, overnight; activation, % at 9.1 µM; AID 652017; in the data active means activation above about 7.8%
DAX1 inh-2: inhibitors of human orphan nuclear receptor DAX1 (NR0B1); P51843; AID 504766; 0.99% of 340,000 active; HEK293 Gal4-DAX1 luciferase reporter, luminescence; inhibition, % at 6.75 µM;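 active means inhibition above the mean over all tested compounds plus 3 SD, cut at about 4.2% in these data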;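 further: inhibition shows as a rise in luminescence from relieved DAX1 repression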
Target sequence (P51843 207-470 limits assumed): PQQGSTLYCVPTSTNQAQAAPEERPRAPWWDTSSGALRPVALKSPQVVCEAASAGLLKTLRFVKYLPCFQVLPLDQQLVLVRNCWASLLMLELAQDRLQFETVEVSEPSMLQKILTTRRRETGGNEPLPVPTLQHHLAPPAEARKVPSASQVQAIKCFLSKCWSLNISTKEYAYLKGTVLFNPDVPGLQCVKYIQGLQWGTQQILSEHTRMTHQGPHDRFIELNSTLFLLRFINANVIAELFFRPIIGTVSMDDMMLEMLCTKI
Numbers stand for hits; n = inactive; x = no result given.

SMILES	ssDAF12 agonist	hcDAF-12 act	DAX1 inh-1	hgDAF12 agonist	SMARCA2 act	DAX1 inh-2
CC(=O)c1c(C)[nH]c(C(=O)OCC(=O)NCCc2ccc(F)cc2)c1C	n	n	n	n	n	n
O=C(Nc1ccc(Nc2ccccc2)cc1)C(Cl)Cl	n	n	n	n	n	n
CC1=Nc2ccccc2N=C(NC(=O)CN2CCN(c3ccccc3)CC2)C1c1ccccc1 (centres undefined)	n	n	n	n	n	n
COc1ccc(C(=O)/C=C(\Nc2ccc(Br)c(C)c2)c2ccc(OC)cc2OC)c(OC)c1	n	n	n	n	n	x
Cc1cccc2cc(CN(C(=O)c3cccc([N+](=O)[O-])c3)C(C)C)c(=O)[nH]c12	0.9	n	n	n	n	n
Cc1ccc(NC(=O)c2ccc(Nc3ccccc3F)nc2)cc1	1.2	n	n	n	n	n
COc1ccc(Cc2c(-c3ccccc3)nc3ccc(Cl)cn23)c(C)c1	n	n	n	n	n	x
COc1ccc(-c2noc(-c3ccccc3Cl)n2)cc1OC	n	n	n	n	n	5.1
Cc1cc(C)n2nc(C(=O)OCC(=O)NNC(=O)c3ccc(Cl)cc3)nc2n1	n	n	n	n	n	n
O=C1/C(=C\c2cccnc2)CCc2ccccc21	n	n	n	12	n	n
COc1cc(C=C2C(=O)c3ccccc3C2=O)cc(OC)c1OC	n	n	n	n	n	n
Cc1cc(C)n2nc(C(=O)OCC(=O)Nc3ccc(C)c(S(=O)(=O)N4CCOCC4)c3)nc2n1	n	n	n	n	n	n
N#C/C(=C/c1ccc(O)c(O)c1)C(=O)NCc1ccc(Cl)cc1	n	n	n	n	n	n
O=C(NCC(c1ccco1)N1CCCC1)c1cn(-c2ccccc2)nc1-c1ccc(F)cc1 (centres undefined)	n	n	n	n	n	n
Cc1cccc(NC(=O)c2cc3ccccc3c(=O)o2)n1	n	n	n	n	n	6.5
CCOC(=O)C1=C(Nc2ccccc2)CSC1	n	n	n	n	n	n
Clc1ccc(-c2nc3c4ccccc4ccn3c2Cc2ccccc2)cc1	n	n	n	n	n	n
CC1CCCN(C(=O)CSc2nnc(-c3cccs3)o2)C1 (centres undefined)	n	n	n	12	n	n
Cc1nc2sc(C(=O)c3ccccc3)c(N)c2c(C)c1C	n	n	n	n	n	n
Cc1ccc(OCCCC(=O)NC2CCCCC2)cc1	n	n	n	n	n	5.0
CCCCNc1nc2cccnc2s1	n	n	n	n	n	6.3
Clc1ccc(Nc2nc3cccnc3s2)cc1	n	n	n	11.1	n	n
CSCCC(c1nc2ccccc2[nH]1)n1c(-c2ccc3ncccc3c2)nc2ccccc21 (centres undefined)	n	n	n	11	n	x
CSC(=S)NN=C(C)c1cccc(C)n1	n	6.0	n	n	n	n
Cc1nc([N+](=O)[O-])c(Br)n1CC(=O)c1cccc([N+](=O)[O-])c1	n	n	n	n	n	n
SMILES	ssDAF12 agonist	hcDAF-12 act	DAX1 inh-1	hgDAF12 agonist	SMARCA2 act	DAX1 inh-2
O=C(NCCc1ccccc1)c1cnc2n(c1=O)CCS2	1.3	n	n	n	n	n
CC(CCn1cccn1)NC(=O)c1cc(COc2ccc(F)cc2F)on1 (centres undefined)	n	n	n	n	n	n
COCCN(C(=O)Cc1cccs1)c1nnc(-c2cccnc2)s1	n	n	n	n	n	n
C/C(=N\NC(=O)c1c(Cl)cnn1C)c1ccc(NC(=O)c2ccc(Br)o2)cc1	n	n	6.3	n	n	n
COc1ccc(/C=N/Nc2nc(-c3cccnc3)nc3ccccc23)cc1OC	n	n	n	n	n	n
O=C(O)c1ccccc1N/N=C/c1cc(Br)cc(Br)c1O	n	n	n	n	n	5.6
C[C@@H]1ON(C)[C@H]2C[C@H]3c4[nH]c5ccccc5c4CCN3C(=O)[C@@H]12	1.0	n	n	n	n	n
S=c1nc(-c2ccc(Cl)cc2)[nH][nH]1	n	n	n	n	n	n
